# Only some compounds are listed: those with a hit (about 3.4% of all), similar ones and a draw of the others.
# TEAD-YAP block: TEAD-YAP interaction inhibition; HEK-TIYL cells, TEAD-Gal4/YAP UAS-luciferase luminescence; inhibition, % at 9.12 µM; 640,000 tested, 1.4% active; AID 1259422; in the data active = inhibition above about 32%;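 also: 0% = median of test compound wells and 100% = reference inhibitor wells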
# GPR151 activ: activators of human GPR151. PathHunter beta-arrestin GPR151 cells, luminescence. 650,000 tested, 1% active. Q8TDV0. activation, % at 11.2 µM; in the data active = activation above about 4.9%;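 also: 0% = median of compound wells and 100% = cells with positive control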
# MITF primary: inhibitors of human MITF. O75030. AlphaScreen MITF homodimerization, bead proximity signal. inhibition, % at 2.6 µM. 650,000 tested, 0.91% active. AID 1259374; in the data active = inhibition above about 50%;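 also: 0% = vehicle wells with protein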
# Target sequence (O75030 whole entry, looked up): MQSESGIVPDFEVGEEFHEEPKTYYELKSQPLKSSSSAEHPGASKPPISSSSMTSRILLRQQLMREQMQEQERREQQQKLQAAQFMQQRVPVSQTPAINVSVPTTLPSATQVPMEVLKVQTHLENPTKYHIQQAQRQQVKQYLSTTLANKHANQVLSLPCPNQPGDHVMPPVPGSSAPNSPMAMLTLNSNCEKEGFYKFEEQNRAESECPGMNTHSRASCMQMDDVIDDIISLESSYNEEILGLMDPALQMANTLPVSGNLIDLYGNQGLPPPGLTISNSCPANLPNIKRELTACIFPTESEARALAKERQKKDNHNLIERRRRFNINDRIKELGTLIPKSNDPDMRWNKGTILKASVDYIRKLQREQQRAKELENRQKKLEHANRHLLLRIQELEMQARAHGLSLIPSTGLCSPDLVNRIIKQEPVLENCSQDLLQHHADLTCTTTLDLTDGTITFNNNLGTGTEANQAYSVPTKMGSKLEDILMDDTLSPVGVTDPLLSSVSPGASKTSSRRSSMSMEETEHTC
# FBW7 activator: human FBW7 E3 ligase activation, primary screen; Q969H0; AlphaScreen FBW7–phospho-cyclin E peptide binding, activator screen; normalized activity (activation), % at 26.1 µM; 650,000 tested, 0.13% active; AID 1259310; in the data active = normalized activity above about 1.9%;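 also: purified mutant Fbw7 with reduced substrate affinity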
# Active calls of the source: *.
SMILES,TEAD-YAP block,GPR151 activ,MITF primary,FBW7 activator
Cc1ccc(C(Nc2ccccn2)c2ccc3cccnc3c2O)s1 (centres undefined),81*,0,35,0
CN(C)Cc1ccc2c(sc3nc4n(c(=O)c32)CCCCC4)c1O,53*,-1,8,0
Cc1cc(C)n(CC(O)COc2ccc(C(=O)c3ccccc3)cc2)n1 (centres undefined),-21,0,16,0
CC(C)C[C@@H]1NC(=O)[C@@H]2C[C@H](NC(=O)Nc3cccc(Cl)c3Cl)CN2C1=O,9,0,15,0
Cc1nc2sc(C(=O)Nc3nc4ccccc4s3)c(N)c2c(C)c1C,96*,2,8,0
CCOC(=O)NC(c1ccccc1)C(C(=O)OCC)C(=O)OCC (centres undefined),9,-1,30,2.3*
CC(C)(C)C1CCc2onc(C(=O)NC3CCCC3)c2C1 (centres undefined),0,1,13,2.6*
CCOC(=O)C1CCCN(Cc2ccc(O)cc2)C1 (centres undefined),-6,0,19,0
COc1cccc(/C=N/NC(=O)c2cc(Br)ccc2OC(C)C)c1O,78*,-2,14,0
COc1ccccc1/C=C/CN1CCN(Cc2ccccc2)C(CCO)C1 (centres undefined),-3,0,-3,0
COc1ccc(CCNc2nnc(Sc3nnnn3-c3ccccc3)s2)cc1OC,54*,1,1,0
CCOC(=O)c1c(NC(=O)CSc2nnc(CNC(=O)c3ccco3)n2-c2ccccc2OC)sc2c1CCCC2,-2,0,13,0
COC(=O)c1[nH]c2c(c1C)C(=O)CC(c1ccccc1Cl)C2 (centres undefined),52*,0,20,0
CCn1c2ccccc2c2cc(/C=C(\C#N)c3nn(CCO)c(N)c3C#N)ccc21,49*,0,0,0
COC(=O)c1c(NC(=O)c2c(C)c(-c3ccc(Cl)cc3Cl)nc3ccccc23)sc2c1CCCC2,0,-1,-9,0
CC(C)(C)C(=O)NCCCN1CCOCC1,-1,-2,-1,0
O=C(CN1CC(=O)N2CCCC2C1=O)NCCc1ccccc1 (centres undefined),1,-2,-4,0
CCCc1cc(N2CCN(c3ccc(C(C)=O)cc3)CC2)n2cnnc2n1,42*,-1,5,0
CC1CCN(Cc2nnnn2CC(=O)N2CCCC(OCc3cccnc3)C2)CC1 (centres undefined),1,4,-8,0
O=C(N/N=C/c1cccc(O)c1O)c1ccc(O)cc1,-9,-1,57*,-1
O=C(CCN1CCCCCC1)Nc1ccccc1Cl,4,-1,16,0
Cc1ccnc(N2CCC(C(=O)Nc3ccccc3Br)CC2)n1,9,-1,22,2.1*
Oc1cccc(-c2cnn3c(NCc4ccco4)ccnc23)c1,89*,0,-17,-1
CC1(C)Cc2nc3sc4c(SCC(=O)O)ncnc4c3cc2CO1,47*,-1,4,0
CC(C)c1ccccc1C=NCC(=O)O,11,-1,13,2.2*
SMILES,TEAD-YAP block,GPR151 activ,MITF primary,FBW7 activator
COc1ccc2cc3cc(C(=O)N4CCCCC4C)oc3nc2c1 (centres undefined),36*,-3,-6,0
C=CCc1ccccc1OCC(O)CN(Cc1ccccc1)Cc1ccccc1 (centres undefined),5,2,-4,0
Cc1ccc2nc(SCC(=O)Nc3ncc(C)s3)c(C#N)cc2c1,-73,0,7,3.8*
Cc1ccc(Nc2nc(N)c3ccccc3n2)cc1C,55*,-6,19,0
CCOC(=O)N1CCC(Nc2ncnc3c2cnn3-c2ccc(C)cc2C)CC1,39*,-1,-6,0
COc1ccccc1NC(=O)CSc1nc2cc3c(cc2cc1C#N)OCCO3,62*,-1,23,1
COCCCN1C2=C(C(=O)CC(C)(C)C2)C(c2ccccc2OC)C2=C1CC(C)(C)CC2=O,-1,0,3,0
COc1ccc(C(=O)NNc2cc(C)nc3c(C)cccc23)cc1,10,-1,13,0
C=CCOC(=O)C1=C(C)OC(N)=C(C#N)C1c1cc2cc(C)ccc2[nH]c1=O (centres undefined),59*,-1,1,0
COc1ccccc1-n1c(C)cc(/C=C2/C(=N)N3C=CSC3=NC2=O)c1C,94*,0,7,0
CC(C)NCC(O)COc1ccc2c(c1)CCC2 (centres undefined),23,-2,-8,0
Cc1ccccc1OCc1nc(N(C)CCN(C)C)c2cc(-c3cn[nH]c3)ccc2n1,22,0,13,0
O=C(Nc1cnn(C23CC4CC(CC(C4)C2)C3)c1)c1cnn2cccnc12,58*,0,4,0
CCOc1cc(/C=C2\SC(=O)N(CC(C)C)C2=O)ccc1OCC(=O)O,2,2,-4,0
Oc1ccc(Br)c(C(Nc2ccccn2)c2ccc3cccnc3c2O)c1 (centres undefined),85*,0,12,0
CCNC(=O)/C(C#N)=C/c1c(Oc2cc(C)ccc2C(C)C)nc2ccccn2c1=O,46*,-6,6,0
c1ccc(-c2cn3c4c(sc3n2)CCCC4)cc1,85*,-7,4,0
COc1ccc(-c2noc(-c3ccco3)n2)cc1,60*,-10,-10,0
CC1=C(C(=O)OCCc2ccccc2)C(c2ccc(Cl)cc2Cl)C2=C(CC(C)(C)CC2=O)N1 (centres undefined),-1,2,19,2.1*
Cn1ncc2c(N(CCO)Cc3ccccc3)ncnc21,1,1,-5,0
O=C(CCc1ccco1)N1CCc2nnc(Cc3ccccc3)n2CC1,-4,4,4,0
COc1ccc(N2CCN(C(C)CC(=O)O)CC2)cc1 (centres undefined),-7,0,72*,0
c1cnc(Nc2nc(Nc3ccc4c(c3)OCO4)c3[nH]cnc3n2)cn1,31,-1,15,20*
COc1ccc(-c2cc(Nc3ccc(Oc4ccccc4)cc3)nc(N)n2)cn1,44*,2,6,0
CCOc1ccc(/C(O)=C/c2nc3cc(C)ccc3oc2=O)cc1,-4,4,21,0
SMILES,TEAD-YAP block,GPR151 activ,MITF primary,FBW7 activator
Cc1ccc2nc(-c3ccccn3)[nH]c2c1,64*,-8,-3,-2
Cc1cc(C)nc(/N=C(\N)Nc2ccccc2)n1,-1,-1,3,0
COc1ccc(CCNc2ccnc(N3CCC(N4CCOCC4)CC3)n2)cc1,-4,2,19,0
COc1cc(NC(=O)c2n[nH]c3ccccc23)cc(OC)c1OC,-13,0,-5,0
N[C@@H](Cc1ccccc1)c1nc2ccc(-c3ccncc3)cc2c(=O)[nH]1,61*,0,18,-1
COc1ccc(C2C(C(C)=O)=C(O)C(=O)N2c2nc3ccccc3s2)c(OC)c1 (centres undefined),47*,0,1,0
NC(=O)c1c(Cl)nsc1S(=O)(=O)Cc1ccccc1,46*,-2,-1,0
O=C(N/N=C/c1cccnc1)c1cc(Br)ccc1OCc1ccccc1,33*,-2,23,0
